aSyn UTR act: Activators via SNCA 5'UTR binding, MLPCN. alpha-synuclein 5'UTR reporter, activators screen. activity score, % (tested at 7.5 µM), hits read low. AID 1814. 300,000 compounds, 7.1% hits; in the data active means activity score below about -60%
Each line names hits and unclear results; the compound was inactive in the other large screens. This is one part of a sample in which hits are shown more often than they occur.

CN1CCSc2ccc(C(=O)Nc3ccc(Cl)cc3)cc21	aSyn UTR act -215
Cc1ccc(NC(=O)c2ccc(CN3CCc4ccccc4C3)cc2)cc1	aSyn UTR act -101
Cc1cc(C(=O)CN2C(=O)NC3(CCCCC3)C2=O)c(C)n1C	aSyn UTR act -69
Cc1ccc2oc(-c3cccc(NC(=O)Cn4cnc5c(=O)n(C)c(=O)n(C)c54)c3)nc2c1	aSyn UTR act -119
COc1ccc2[nH]cc(/C=C/C(=O)c3ccccc3)c2c1	aSyn UTR act -245.4
O=C(NCC(=O)N1CCc2ccccc2C1)c1ccccc1Cl	aSyn UTR act -101.1
O=C(CCc1ccc(S(=O)(=O)N2CCOCC2)cc1)OCc1nc2ccccc2s1	aSyn UTR act -84.6
Cc1cc(NC(=O)c2coc(=O)c(Br)c2)ccc1C(C)C	aSyn UTR act -75
Clc1ccc(OCc2nc(-c3ccncc3)no2)c(Cl)c1	aSyn UTR act -132
NC(=O)c1ccccc1N/C=C/C(=O)c1ccc(F)cc1	aSyn UTR act -65
OCCCNc1c2ccccc2nc2ccccc12	aSyn UTR act -155
COc1ccc2c(c1)O/C(=C\c1ccco1)C2=O	aSyn UTR act -119
COc1ccc2cc(C3OCCO3)c(Cl)nc2c1	aSyn UTR act -108
CCNC(=S)Nc1ccc(N2CCCCC2)cc1	aSyn UTR act -159.0
Cc1c(/C(O)=C2\C(=O)C(=O)N(CCN(C)C)C2c2cccs2)cnn1-c1ccccc1 (stereo unspecified)	aSyn UTR act -88
COc1cc2nc(Nc3cccc(F)c3)nc(N)c2cc1OC	aSyn UTR act -93
CC(C)C(=O)Nc1ccc(C(=O)c2ccccc2)cc1	aSyn UTR act -87.6
Cn1cc(C(=O)Nc2ccc3c(c2)CCC3)cn1	aSyn UTR act -105
CC(=NC1CC1)C1=C(O)c2ccccc2C1=O	aSyn UTR act -177
c1cnc(SCCOc2ccc3c(c2)CCC3)nc1	aSyn UTR act -111
C(=C\c1nc(N2CCCCCC2)c2ccccc2n1)/c1ccccc1	aSyn UTR act -71
Cc1ccc(S(=O)(=O)[N-]c2nc3ccccc3nc2-n2cc[n+](Cc3ccccc3)c2)cc1	aSyn UTR act -97
NC(=O)C1(N2CCCCC2)CCN(C2CC(=O)NC2=O)CC1 (stereo unspecified)	aSyn UTR act -86
COc1cccc2cc(-c3ccccc3)c(=O)oc12	aSyn UTR act -113
O=C(COc1ccccc1)Nc1ccc2c(c1)nc1n2CCSC1	aSyn UTR act -124.8
CC(=O)Nc1cccc(Oc2nc(-c3ccccn3)nc3ccccc23)c1	aSyn UTR act -129
COc1ccc(CCn2c(=N)c(C(=O)NCc3ccco3)cc3c(=O)n4ccccc4nc32)cc1	aSyn UTR act -73
CCOc1ccc(C(=O)Nc2ncccc2Cl)cc1	aSyn UTR act -116.4
CCOc1ccc2nc(SCc3ccc(OC)cc3)sc2c1	aSyn UTR act -83
COc1cc(/C=C2/C(=N)N3C=CSC3=NC2=O)ccc1OCCCOc1ccccc1C	aSyn UTR act -117.9
CC1CCN(Cc2nc(-c3ccccc3)no2)CC1	aSyn UTR act -190.3
Cc1cccc(NC(=O)c2ccc3ccccc3n2)c1C	aSyn UTR act -67.5
CCN1C(=O)/C(=C\C=C2/C=CC=CN2CC)SC1=S	aSyn UTR act -125
O=C(NNC(=O)c1cccs1)c1ccc(Br)cc1	aSyn UTR act -78
O=C(O)c1ccc(N/N=C/c2cccc3cccnc23)cc1	aSyn UTR act -89.2
CCOC(=O)c1ccc(CSc2nnc(N)s2)cc1	aSyn UTR act -74
O=C(Nc1ccc(Cl)c(Cl)c1)C1=Cc2ccccc2OC1	aSyn UTR act -202.3
Cc1nn(-c2ccccc2)c(C)c1/C=N/NC(=O)c1cc(-c2ccccc2)n[nH]1	none
Nc1nc(-c2nc3ccccc3[nH]2)cs1	aSyn UTR act -86.2
Fc1ccccc1C1CCN(Cc2nc(CC3CC3)no2)C1 (stereo unspecified)	aSyn UTR act -82
C/C(=N\N=C(/C)c1cccc(N)c1)c1cccc(N)c1	aSyn UTR act -111
C=CCNC(=S)NC(=O)c1ccc(C)c(Br)c1	aSyn UTR act -105.7
Cc1cccc(C=Nc2ccccc2C(N)=O)c1	aSyn UTR act -70
CS(=O)(=O)c1ccc2sc(NC(=O)c3cc4ccccc4o3)nc2c1	aSyn UTR act -96.3
COc1cc(OC)cc(-c2nnc(SCc3c(F)cccc3Cl)o2)c1	aSyn UTR act -101
CCCC12CN3CCN(CC(C3)/C1=N\NC(=O)c1ccccc1N)C2	aSyn UTR act -76
Cc1cc2ncc(-c3ccc(Cl)cc3)cn2n1	aSyn UTR act -84
O=C(Nc1nnc(SCc2ccccc2)s1)c1cc2c(s1)CCCC2	aSyn UTR act -80.0
COc1ccc(-c2cc(O)cc(O)c2)cc1	aSyn UTR act -143
COc1ccccc1C(=O)Nc1nnc(C)s1	aSyn UTR act -211
Nc1ccc(-n2nc3ccccc3n2)cc1	none
O=C(Nc1ccc2c(c1)OCCO2)c1ccc(Cl)c(S(=O)(=O)N2CCOCC2)c1	aSyn UTR act -67

Screens from PubChem.
